High-throughput results (PubChem BioAssay)
Only a sample is shown.
aSyn UTR act: Activators via SNCA 5'UTR binding, MLPCN; alpha-synuclein 5'UTR reporter, activators screen; activity score, % (tested at 7.5 µM), hits read low; actives 7.1% (n = 300,000); in the data active means activity score below about -60%
Hits are given with their value; i = inactive.

SMILES	aSyn UTR act
C/C(NC(=O)c1ccccc1F)=C1\C(=O)C[C@@H]2[C@H]1C2(C)C	-174.4
C/C(=N\Nc1ccc([N+](=O)[O-])cc1)c1cc2ccccc2o1	-72.6
COc1cc(C(=O)Nc2nc3ccccc3[nH]2)ccc1OC(F)F	-233.3
CCn1ccnc1CN(C)C(=O)c1cc(COc2ccccc2SC)on1	-101
Cc1cc(C)c2oc(-c3cccc(N)c3)nc2c1	-132
Oc1ccccc1-c1nnc(SCCN2CCOCC2)n1Cc1ccccc1	i
O=C(NN=C1C2CC3CC1CC(Cl)(C3)C2)c1ccccn1	-137.3
CC(C)C/C=C1\CCc2c([nH]c3ccccc23)C1=O	-229
Cc1onc(-c2ccccc2)c1C(=O)NC(=S)NNC(=O)c1ccc(O)cc1O	i
CCCNC(=O)c1ccc2c(=O)c(O)c(-c3ccc(C)cc3)[nH]c2c1	i
CC(=O)Oc1ccc(C(=O)Nc2cc(C)on2)cc1	-84
Cc1onc(-c2c(F)cccc2Cl)c1C(=O)O/N=C(\N)c1ccc([N+](=O)[O-])o1	-80
CCOc1ccc(N(CC(=O)Nc2ccc(OC)cc2)S(C)(=O)=O)cc1	-69.2
CCn1nnnc1SCC(=O)c1ccc(C)cc1	-66.0
C=CCN(c1ccc(C(=O)NCCc2ccccc2)cc1)S(C)(=O)=O	-108.9
Cc1cc2nn(-c3cccc4ccccc34)nc2cc1N	-179.9
Cc1cccc(Oc2coc3cc(OC(=O)c4cncc(Br)c4)ccc3c2=O)c1	-73
O=C(Nc1ncc(Cc2ccc(SC(F)F)cc2)s1)c1ccc(OC(F)F)cc1	-129
COC(=O)c1sc(NC(=S)NC(=O)c2cccc(Br)c2)nc1C	-104
CCOc1ccc(NC(=O)C(c2ccccn2)N(C(=O)CCl)c2ccc(F)cc2)cc1 (centres undefined)	-71
COc1cc(CCC(C)=O)ccc1OC(=O)c1c(F)cccc1Cl	-185.1
Cc1ccc2nc(SCC(=O)c3ccc(O)cc3O)[nH]c2c1	-220
Cc1ccc(C(=O)Nc2cnc3sc(C)nn3c2=O)cc1	-99.7
O=[N+]([O-])c1ccccc1/C=N\N1CCN(c2ccccc2)CC1	-201
COc1cc(/C=C/c2nc(-c3ccccc3O)n[nH]2)cc(OC)c1OC	-117.5
SMILES	aSyn UTR act
Cc1ccc(C2=NN(C(=S)Nc3ccccc3)C(c3ccco3)C2)cc1 (centres undefined)	-178
C=CCS/C(=N\n1cnc2ccccc2c1=O)N1CCCCC1	-86
COc1cccc(C(=O)Nc2nnc(-c3ccccc3)s2)c1	-224
Clc1ccc(Cl)c(-c2nc(-c3ccncc3)no2)c1	-130.9
NC(=O)C1=NOC(CNc2ncc(C(F)(F)F)cc2Cl)C1 (centres undefined)	-72.3
Oc1ccc(Br)cc1-c1ccn[nH]1	-69
CN(Cc1cccs1)C(=O)Cc1csc(-c2ccccc2)n1	-116
Cn1c(C(=O)NCC2CCCO2)cc2oc3ccccc3c21 (centres undefined)	-188
COc1ccc(-c2csc(NC(=O)C3=NN(c4ccccc4)C(=O)CC3)n2)cc1	-85.9
COc1cc(OC)cc(C(=O)Nc2nc3ccccc3[nH]2)c1	-189
Cc1cc(N)n(-c2ccc3ccccc3c2)n1	-119
Oc1ccc(-c2csc(-c3cccnc3)n2)c(O)c1	-100.9
Cc1cccc2c1ncc1c(=O)n(-c3ccccc3)[nH]c12	-145.9
Cc1oc(C(C)(C)C)cc1C(=O)Nc1cccc(C(=O)O)c1	-114
CCc1ccc(-c2csc(NC(=O)Oc3ccccc3)n2)cc1	-160.8
CCC(=O)NCCc1nc2cc(NC(=O)COc3ccccc3)ccc2n1C	-113
FC(F)(F)c1ccc(NC(=S)NC2CCCCC2)cc1	-78.2
COc1ccccc1C(=O)N/N=C/c1cnc2ccccc2n1	-102
O=C(Nc1ccc(N2CCCC2)cc1)c1cc(Cl)ccc1Cl	-241.2
O=C(N/N=C/c1ccc[nH]1)c1ccc(COc2cccc3cccnc23)cc1	i
CCOC(=O)c1cc(C(=O)Nc2ccc(C)c(F)c2)nn1C	-224
Cc1cccc(C(=O)NCC(=O)OCC(=O)c2cc(C)n(CC3CCCO3)c2C)c1 (centres undefined)	-101.8
CSc1ccc(/C=N/NC(=O)c2ccc(O)cc2)cc1	-117
O=C(CCc1ccc(S(=O)(=O)N2CCOCC2)cc1)OCc1nc2ccccc2s1	-85
Cn1nnnc1SCc1ccc(C(=O)Nc2ccc(Br)cc2)cc1	-186
SMILES	aSyn UTR act
O=C(Nc1ccc(N2CCN(C(=O)c3ccccc3F)CC2)cc1)c1cncc(Br)c1	-73.7
S=c1nc[nH]c2nc[nH]c12	i
CCOC(=O)c1c(CNc2ccncc2)n(C)c2cc(Br)c(O)cc12	-62
Cc1cc(-c2cccc([N+](=O)[O-])c2)nc2ccc3ccccc3c12	-108
O=c1cc(-c2ccc(F)cc2)oc2ccccc12	-97
O=C(Nc1ccc2oc(-c3ccccc3Cl)nc2c1)c1ncn[nH]1	-153.2
O=[N+]([O-])c1ccccc1/C=C/C=N/N1CCCCC1	-205
CC(C)c1cccc(C(C)C)c1NC(=O)CCl	-76
CC(/C=N/NC(=O)c1cccs1)=C\c1ccccc1	-99.2
O=C(O)c1cccc(N/N=C/c2ccc(OC(F)(F)F)cc2)c1	i
Cc1ccc(C)c2nc3sc(C(=O)N4CCOCC4)c(N)c3cc12	-128.8
O=C(Nc1ccc(F)cc1)c1ccc2snnc2c1	-92
COc1cccc(/C=N/Nc2nc(C)cc(=O)[nH]2)c1OC	-79.4
CCOC(=O)C1(Cc2cccc(OC)c2)CCCN(C(=O)c2cc(C)[nH]n2)C1 (centres undefined)	-130
COc1ccc(NC(=O)c2ccccc2NC(=O)CSc2ccc(Cl)cc2)cc1	-67.3
Cc1csc(N/N=C\c2cccnc2)n1	-115.9
CC(=O)Oc1ccc2cc(-c3nc4ccccc4n3C)c(=O)oc2c1	-226
CC(C)Oc1ccc(/C=N/NC(N)=S)cc1	-116
Cc1ccc(OCc2cc(C(=O)NC(C)Cc3cccnc3)no2)cc1C (centres undefined)	-82
COc1cccc(-c2cc(=O)c3cc(NC(=O)c4ccccc4)ccc3[nH]2)c1	i
CC(O)CNc1nc2sc3c(c2c(=O)n1Cc1ccco1)CCCCC3 (centres undefined)	-103
COC(=O)c1ccc(NC(=O)CSc2ccccc2)cc1	-128.9
Oc1ccc2ccccc2c1N=Nc1ccccn1	i
CCOc1ccc(NC(=O)c2nn(C)cc2Br)cc1	-154.0
CC(C)(C)c1ccc(NC(=S)NCc2cccs2)cc1	-98
SMILES	aSyn UTR act
CCOc1cccc(OCCCOc2ccccc2)c1	-76.3
COCCN1CCN(C(=O)c2cc(COc3ccc(Cl)cc3OC)on2)CC1	-120.0
COc1ccccc1-n1cnc2cc(NC(=O)c3ccco3)ccc21	-87.3
O=C(c1nc2ccccc2[nH]1)c1ccccc1[N+](=O)[O-]	-74
Cc1c(Cc2ccc3c(c2)OCO3)sc(NC(=O)c2ccc3ccccc3c2)c1C(N)=O	-80.1
CCOC(=O)c1c(C)[nH]c(C(=O)COC(=O)C2(C)CC2(Cl)Cl)c1C (centres undefined)	-171
CC(C)(C)c1cc(NC(=O)C2CCCO2)no1 (centres undefined)	-104
C/C(=C\C(=O)c1ccc(Br)cc1)Nc1cccc(Cl)c1	-80
CCOC(=O)c1c(CSc2ccc(CC)cc2)oc2ccc(O)c(CN(C)C)c12	i
CC(=O)Nc1ccccc1C(=O)C(=O)Nc1ccc(F)c(Cl)c1	-123
CCC(=O)NC(c1ccc(OC)cc1)c1cc(Cl)c2cccnc2c1O (centres undefined)	i
BrCCOCCOc1ccc2ccccc2c1	-130
CC1=NN(c2ccccc2)C(=O)/C1=C\c1cc(C)n(-c2ccccc2)c1C	-82
N=c1n(CCN2CCOCC2)c2ccccc2n1CC(=O)c1ccc(Cl)c(Cl)c1	-66.0
